Source: PubChem BioAssay (Tox21)
Values joined by “and” are separate entries in the source; they are usually repeats but may differ in a detail not shown here. Equal values may be shown once. Inconclusive results are not listed. Where a call stands in place of a potency, no number is given. A number with no mark means an inactive call. Active and inactive are the calls of the source. Calls follow the shape of the dose curve; as a rule, active = well fitted cell-killing curve with a large enough effect in the repeat runs; inconclusive = weak or mixed curves, or effect the other way; inactive = flat fitted curve, though single readings scatter.

How the values were obtained:
[1] = cAMP Responsive Elements (CRE) small molecule antagonists, cell-based qHTS assay: qHTS cell viability counter screen (AID 2060913); also: nearly all actives have a fitted effect of over 40% in size
Summary of the method: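 CRE-bla HEK293T cells (2,000/well, 18 h) given compound plus NKH477 0.25 uM final for 3 h at 37C; viability counter-screen by CellTiter-Glo luminescence in same wells after 30 min.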

[2] = cAMP Responsive Elements (CRE) small molecule agonists, cell-based qHTS assay: qHTS cell viability counter screen (AID 2060914); also: nearly all actives have a fitted effect of over 50% in size
Summary of the method: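 Cytotoxicity was measured as ATP luminescence (CellTiter-Glo, 30 min at room temperature) in the same wells as the CRE-bla FRET read-out. HEK293T CRE-bla cells had 3 h compound exposure at 37C/5% CO2.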
Potency is read from the fitted curve at half-maximal effect.

| Structure (SMILES) | Potency [1] | Potency [2] | viability change, negative = cytotoxic [1] | activity change, negative = cytotoxicity [2] |
| --- | --- | --- | --- | --- |
| O=C(Cl)c1ccc([N+](=O)[O-])cc1 | inactive | inactive | – | – |
| CC(C)S | inactive | inactive | – | – |
| CCOc1cccc(N)c1 | inactive | inactive | – | – |
| CCCCCCS | inactive | inactive | – | – |
| Nc1ccc(/C=C/c2ccc(N)cc2S(=O)(=O)O)c(S(=O)(=O)O)c1 | – | – | 3.88% [at 0.349 µM] | 6.77% [at 0.349 µM] |
| CCOCCn1c(C2CCN(CCc3ccc(C(C)(C)C(=O)O)cc3)CC2)nc2ccccc21 | inactive | inactive | – | – |
| O=C1CCCCCCCCCCC(=O)OCCO1 | inactive | inactive | – | – |
| C[N+]1(C)CCC(OC(=O)C(O)(c2ccccc2)C2CCCC2)C1 (stereo not given) | inactive | inactive | – | – |
| C#C[C@]1(O)CC[C@H]2[C@@H]3CCC4=CC(=O)CC[C@@H]4[C@H]3CC[C@@]21CC | inactive | inactive | – | – |
| Cc1cccc(C(=O)O)c1[N+](=O)[O-] | inactive | inactive | – | – |
| Cc1ccc(Cl)c(Nc2ccccc2C(=O)O)c1Cl | inactive | inactive | – | – |
| CCCc1ccccc1 | inactive | inactive | – | – |
| CC(C)Oc1ccccc1O | inactive | inactive | – | – |
| Nc1ccc2c(O)cc(S(=O)(=O)O)cc2c1 | inactive | inactive | – | – |
| C=CC(C)(O)CC/C=C(\C)CCC=C(C)C (stereo not given) | inactive | inactive | – | – |
| CCCCCCCCCCCCCC[P+](CCCC)(CCCC)CCCC | 60.8 µM (active) and 28.5 µM (active) | 60.8 µM (active) and 61.1 µM (active) | – | – |
| COCCCOCCCOC | inactive | inactive | – | – |
| CCCCCCCCCCCC(=O)OCC(O)CO (stereo not given) | inactive | inactive | – | – |
| COc1ccc(COC=O)cc1 | inactive | inactive | – | – |
| Cn1c(=O)c2c(ncn2CC(O)CO)n(C)c1=O (stereo not given) | inactive | inactive | – | – |
| Nc1ccc2c(S(=O)(=O)O)cccc2c1S(=O)(=O)O | inactive | inactive | – | – |
| Clc1cc(Cl)c(Cl)cc1Cl | inactive | inactive | – | – |
| CC(=O)Nc1ccc(C)c(Cl)c1 | inactive | inactive | – | – |

| Structure (SMILES) | Potency [1] | Potency [2] | viability change, negative = cytotoxic [1] | activity change, negative = cytotoxicity [2] |
| --- | --- | --- | --- | --- |
| CCn1cc(C(=O)O)c(=O)c2cc(F)c(N3CCNCC3)nc21 | inactive | inactive | – | – |
| COCCc1ccc(OCC2CO2)cc1 (stereo not given) | inactive | inactive | – | – |
| CC1=CC(O)CC(C)(C)C1 (stereo not given) | inactive | inactive | – | – |
| O=C(/C=C/c1ccccc1)OCCc1ccccc1 | inactive | inactive | – | – |
| CC(C)OC(=O)CCCCC(=O)OC(C)C | inactive | inactive | – | – |
| Cc1cscn1 | inactive | inactive | – | – |
| COC(=O)c1cc(Cl)ccc1NS(=O)(=O)C(F)(F)F | inactive | inactive | – | – |
| Cc1cccn2c(=O)c(-c3nnn[nH]3)cnc12 | – | – | -1.68% [at 18.9 µM] | -13.9% [at 18.9 µM] |
| CCCCN(CCCC)C(C(N)=O)c1ccc(OC)cc1 (stereo not given) | inactive | inactive | – | – |
| CCCOC(=O)CCCCC(=O)OCCC | inactive | inactive | – | – |
| Cc1ncc(CO)c(C=O)c1O | inactive | inactive | – | – |
| CO[C@@H]1[C@@H](O[C@@H]2O[C@H](C)[C@@H](O[C@H]3C[C@@](C)(O)[C@@H](O)[C@H](C)O3)[C@H](N(C)C)[C@H]2O)[C@@H](CC=O)C[C@@H](C)[C@@H](O[C@@H]2CC[C@H](N(C)C)[C@@H](C)O2)/C=C/C=C/C[C@@H](C)OC(=O)C[C@H]1OC(C)=O | inactive | inactive | – | – |
| ClC(Cl)(Cl)c1ccc(C(Cl)(Cl)Cl)cc1 | inactive | inactive | – | – |
| CC(=O)OCc1ccc2c(c1)OCO2 | inactive | inactive | – | – |
| CCCCOCCOCCSC#N | inactive | inactive | – | – |
| O=C(OCC1(COC(=O)c2cccnc2)CCCC(COC(=O)c2cccnc2)(COC(=O)c2cccnc2)C1O)c1cccnc1 | inactive | inactive | – | – |
| CCCCOc1ccc(OCCCN2CCOCC2)cc1 | inactive | inactive | – | – |
| CCCOCCO | inactive | inactive | – | – |
| Nc1ccc(C(=O)OCC(O)CO)cc1 (stereo not given) | inactive | inactive | – | – |
| CCCCOCCOCCOCCO | inactive | inactive | – | – |
| CC[C@H]1CC[C@H](NCc2cc3c(cc2OC)[C@H]2C[C@H]2C(=O)N3C)[C@H](c2ccccc2)N1 | inactive | inactive | – | – |
| Cc1ccccc1N=Nc1ccc(N=Nc2c(O)ccc3ccccc23)c(C)c1 | inactive | inactive | – | – |
| COc1ccc(C(=O)c2ccccc2)c(O)c1 | inactive | inactive | – | – |

| Structure (SMILES) | Potency [1] | Potency [2] | viability change, negative = cytotoxic [1] | activity change, negative = cytotoxicity [2] |
| --- | --- | --- | --- | --- |
| CCCCOCCOC(=O)c1ccccc1C(=O)OCCOCCCC | inactive | inactive | – | – |
| CCCCCCCCOc1ccc(C(=O)O)cc1 | inactive | inactive | – | – |
| N#CCc1cccc(C(F)(F)F)c1 | inactive | inactive | – | – |
| C/C(=N/NC(=O)c1ccncc1)C(=O)O | inactive | inactive | – | – |
| C/C=C/c1ccc(OCC)c(O)c1 | inactive | inactive | – | – |
| CCCCCCCC(=O)OCC | inactive | inactive | – | – |
| COc1ccc2nc(S(=O)Cc3ncc(C)c(OC)c3C)[nH]c2c1 (stereo not given) | inactive | inactive | – | – |
| CC(=O)CC(=O)Nc1ccccc1 | inactive | inactive | – | – |
| CO/N=C(/C(=O)N[C@@H]1C(=O)N2C(C(=O)OCOC(=O)C(C)(C)C)=C(C)CS[C@H]12)c1csc(N)n1 | inactive | inactive | – | – |
| CCOc1cc(NC(C)=O)ccc1C(=O)OC | inactive | inactive | – | – |
| c1ccc2cc(Nc3ccc(Nc4ccc5ccccc5c4)cc3)ccc2c1 | inactive | inactive | – | – |
| COC(=O)CCCC(=O)O | inactive | inactive | – | – |
| O=CNc1ccccc1 | inactive | inactive | – | – |
| O=C1C=CC(=O)O1 | inactive | inactive | – | – |
| C[C@@H](O)[C@H]1C(=O)N2C(C(=O)O)=C(S[C@@H]3CN[C@H](C(=O)N(C)C)C3)[C@H](C)[C@H]12 | inactive | inactive | – | – |
| O=C(O)/C=C/c1ccccc1 | inactive | inactive | – | – |
| O=S(=O)(O)c1cc(O)ccc1O | inactive | inactive | – | – |
| COC1CCC=CO1 (stereo not given) | inactive | inactive | – | – |
| O=[N+]([O-])c1cncn1CCN1CCOCC1 | inactive | inactive | – | – |
| CC(=O)NCCCCCC(=O)O | inactive | inactive | – | – |
| CCCCN(CCC(=O)OCC)C(C)=O | inactive | inactive | – | – |
| O=C(O)c1cc(=O)[nH]c(=O)[nH]1 | inactive | inactive | – | – |
| NC(=O)CCCCC(N)=O | inactive | inactive | – | – |

| Structure (SMILES) | Potency [1] | Potency [2] | viability change, negative = cytotoxic [1] | activity change, negative = cytotoxicity [2] |
| --- | --- | --- | --- | --- |
| CC(COCCO)OCCO (stereo not given) | inactive | inactive | – | – |
| Cc1oncc1C(=O)Nc1ccc(C(F)(F)F)cc1 | inactive | inactive | – | – |
| Cc1cccc(C)c1[N+](=O)[O-] | inactive | inactive | – | – |
| Cc1ccc(C=O)cc1C | inactive | inactive | – | – |
| NNc1ccc(C(=O)O)cc1 | inactive | inactive | – | – |
| CCOC(=O)OCC | inactive | inactive | – | – |
| CN(C)CCOC(c1ccc(Cl)cc1)c1ccccn1 (stereo not given) | inactive | inactive | – | – |
| OC[C@H]1O[C@@H](OCCc2ccc(O)cc2)[C@H](O)[C@@H](O)[C@@H]1O | inactive | inactive | – | – |
| FC(F)(F)c1ccccc1-n1ccnc1 | inactive | inactive | – | – |
| Nc1cc([N+](=O)[O-])ccc1O | inactive | inactive | – | – |
| Cc1cc2nc(N)sc2cc1C | inactive | inactive | – | – |
| CNc1ccccc1 | inactive | inactive | – | – |
| Oc1cc(O)c(Cl)cc1Cl | inactive | inactive | – | – |
| CCCSSCCC | inactive | inactive | – | – |
| CC1CC(OC(=O)C(O)c2ccccc2)CC(C)(C)N1C (stereo not given) | inactive | inactive | – | – |
| O=C(CCc1ccc(O)cc1)c1c(O)cc(O)cc1O | inactive | inactive | – | – |
| CC(C)=CCO | inactive | inactive | – | – |
| CN[C@@H]1[C@H](O)[C@H](NC)[C@H]2O[C@@]3(O)C(=O)C[C@@H](C)O[C@H]3O[C@@H]2[C@H]1O | inactive | inactive | – | – |
| CC(=O)S[C@@H]1CC2=CC(=O)CC[C@]2(C)[C@H]2CC[C@@]3(C)[C@@H](CC[C@@]34CCC(=O)O4)[C@H]12 | inactive | inactive | – | – |
| O=C(O)CCCCCCC(=O)O | inactive | inactive | – | – |
| C[C@@H](N)C(=O)O | inactive | inactive | – | – |
| CC(=O)N[C@@H](CCC(N)=O)C(=O)O | inactive | inactive | – | – |
| CCOC(=O)C(C)Oc1ccc(Oc2cnc3cc(Cl)ccc3n2)cc1 (stereo not given) | inactive | inactive | – | – |

| Structure (SMILES) | Potency [1] | Potency [2] | viability change, negative = cytotoxic [1] | activity change, negative = cytotoxicity [2] |
| --- | --- | --- | --- | --- |
| CCOC(=O)CCC(C)=O | inactive | inactive | – | – |
| O=C(OC1C[C@H]2CC[C@@H](C1)[N+]21CCCC1)C(O)(c1ccccc1)c1ccccc1 (stereo not given in full) | inactive | inactive | – | – |
| COc1ccc(OC)c(C(O)CNC(=O)CN)c1 (stereo not given) | inactive | inactive | – | – |
| CCN(C(=O)c1cc(C)cc(OC[C@H](C)Nc2ccncc2)c1)C(C)C | inactive | inactive | – | – |
| O=Cc1ccc(O)c(O)c1O | inactive | inactive | – | – |
| CCCC(=O)OCCC(C)C | inactive | inactive | – | – |
| COc1cc(C=O)ccc1O | inactive | inactive | – | – |
| CCCSS/C(CCO)=C(\C)N(C=O)Cc1cnc(C)nc1N | inactive | inactive | – | – |
| COC(=O)c1ccccc1C(=O)O | inactive | inactive | – | – |
| COc1cccc(N(C)C(=S)Oc2ccc3c(c2)CCCC3)n1 | inactive | inactive | – | – |
| O=C(O)/C=C/c1cnc[nH]1 | inactive | inactive | – | – |
| CC(C)C1CCC(C(=O)N[C@H](Cc2ccccc2)C(=O)O)CC1 (stereo not given in full) | inactive | inactive | – | – |
| Oc1ccc(OCc2ccccc2)cc1 | inactive | inactive | – | – |
| CO[C@]12C[C@@H](COC(=O)c3cncc(Br)c3)CN(C)[C@@H]1Cc1cn(C)c3cccc2c13 | inactive | inactive | – | – |
| O=S(=O)(O)SSS(=O)(=O)O | inactive | inactive | – | – |
| CC#N | inactive | inactive | – | – |
| O=C(O)c1ccc([N+](=O)[O-])cc1 | inactive | inactive | – | – |
| C[N+](C)(C)CCCCCC[N+](C)(C)C | inactive | inactive | – | – |
| CCOC(=O)Oc1ccc(CCNC(=O)[C@H](CCSC)NC(C)=O)cc1OC(=O)OCC | inactive | inactive | – | – |
| O=C1OC(c2ccc(O)cc2)(c2ccc(O)cc2)c2ccccc21 | inactive | inactive | – | – |
| CCC(=O)O[C@]1(C(=O)COC)[C@@H](C)C[C@H]2[C@@H]3CCC4=CC(=O)C=C[C@]4(C)C3(F)[C@@H](O)C[C@@]21C (stereo not given in full) | inactive | inactive | – | – |
| CC(O)C(=O)O (stereo not given) | inactive | inactive | – | – |
| Nc1nc(-c2ccc([N+](=O)[O-])cc2)cs1 | inactive | inactive | – | – |
